Hits are enriched below; roughly 7.4% of the tested compounds scored in any of these assays.
NPC1 promoter act: qHTS Assay for NPC1 Promoter Activators. Huh7 NPC1 promoter luciferase reporter, 24 h. 2.4% of 320,000 active. Potency, µM (series often up to 9.22 µM), actives largely listed as activators; note: nearly all actives have a fitted effect of over 60% in size
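NPC1 promoter–luciferase Huh7 cells; 24 h compound; luminescence.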
FLuc modulator: qHTS profiling assay for firefly luciferase inhibitor/activator using purifed enzyme and Km concentrations of substrates (counterscreen for miR-21 project) | purified FLuc, Km substrates, luminescence inhibition | Potency, µM (titrated, usually from 57.5 µM), usual class: inhibitors | 6.9% of 360,000 active | AID 588342, 2011; note: nearly all actives have a fitted effect of over 55% in size
Target sequence (P08659 whole entry, looked up): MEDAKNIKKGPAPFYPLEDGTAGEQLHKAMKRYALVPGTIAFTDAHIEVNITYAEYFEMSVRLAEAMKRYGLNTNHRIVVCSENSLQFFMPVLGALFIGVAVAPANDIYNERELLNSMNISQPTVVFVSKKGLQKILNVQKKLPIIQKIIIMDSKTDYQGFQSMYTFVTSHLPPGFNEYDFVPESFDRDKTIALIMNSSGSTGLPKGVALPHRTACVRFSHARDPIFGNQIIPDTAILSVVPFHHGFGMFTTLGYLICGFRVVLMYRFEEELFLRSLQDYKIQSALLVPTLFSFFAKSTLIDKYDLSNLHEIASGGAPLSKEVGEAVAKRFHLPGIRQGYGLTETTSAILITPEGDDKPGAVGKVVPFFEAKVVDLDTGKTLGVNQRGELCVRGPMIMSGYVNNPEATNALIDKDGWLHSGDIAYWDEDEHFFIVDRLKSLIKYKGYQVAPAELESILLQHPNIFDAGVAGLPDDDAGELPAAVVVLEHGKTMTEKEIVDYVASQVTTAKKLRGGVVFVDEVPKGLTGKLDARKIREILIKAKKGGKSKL
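Purified P. pyralis luciferase, 10 nM final, with Km-level 10 uM D-luciferin and 10 uM ATP in 50 mM Tris acetate pH 7.5, 10 mM Mg acetate, 0.01% Tween-20, 0.05% BSA; 6-point qHTS titration about 60 µM downward; luminescence read.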
ELG1 genotoxic: qHTS screen for small molecules that induce genotoxicity in human embryonic kidney (HEK293T) cells expressing luciferase-tagged ELG1. HEK293T ELG1-luciferase reporter, luminescence, 16 h. Potency, µM (series often up to 46 µM), usual class: activators. 1.3% of 330,000 active. AID 504466, 2011; note: nearly all actives have a fitted effect of over 60% in size
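Quantitative HTS format in 1536-well plates. HEK293T ELG1-luciferase reporter cells receive test compound and are incubated 16 hr at 37 °C, 5% CO2; ONE-Glo added, 30 min room temperature, then luminescence read.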
SMN2 splice up: qHTS Assay for Enhancers of SMN2 Splice Variant Expression. 2.8% of 210,000 active. AID 1458, 2008. Potency, µM (titrated, usually from 46.1 µM), usual class: activators. HEK293 SMN2-luciferase splicing reporter, luminescence, 30-36 h; note: nearly all actives have a fitted effect of over 55% in size
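qHTS luciferase splicing reporter: luminescence rises when SMN2 exon 7 is included in transfected HEK293 cells. Compound exposure lasted 30-36 h at 37C, with 4.5 mM final sodium butyrate as control, followed by a ONE-Glo read.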
Rab9 promoter act: qHTS Assay for Rab9 Promoter Activators; 2.8% of 320,000 active; Potency, µM (highest dose often 9.22 µM), hits mostly activators; Huh7 Rab9 promoter-luciferase reporter, luminescence, 24 h; note: nearly all actives have a fitted effect of over 60% in size
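Steps: seed 1500 Huh7 Rab9-luc cells per well, rest 2 h at 37 °C; add compound in DMSO; incubate 24 h; add luciferase reagent, 10 min ambient; read luminescence.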
A number is an active result. Calls come from the whole dose curve; as a rule, active = well fitted curve in the direction sought with a large enough effect; inconclusive = small, poorly fitted or top-dose-only effect, or another doubt; inactive = no such curve, though single readings can be large; an effect the other way counts as inactive or inconclusive.

`Cc1cccc(C(=O)Nc2cccc(OCC(=O)O)c2)c1` gave NPC1 promoter act inactive, FLuc modulator 15.1µM, ELG1 genotoxic inactive and Rab9 promoter act inactive.
For CCOC(=O)Cc1csc(NC(=O)COc2ccc(C)c(C)c2)n1 the results were NPC1 promoter act inactive, FLuc modulator inconclusive, ELG1 genotoxic inconclusive and Rab9 promoter act inactive.
Screening CC(C)Oc1ccc(C(=O)Nc2nc3ccccc3[nH]2)cc1 returned NPC1 promoter act inconclusive, FLuc modulator 0.12µM, ELG1 genotoxic inconclusive and Rab9 promoter act inconclusive.
`COc1cc(NC(=O)C2CCN(c3nc4ccccc4nc3C(F)(F)F)CC2)cc(OC)c1` gave FLuc modulator inactive.
CCN(CC(=O)NCc1ccc(Cl)cc1)C(=O)Cc1ccccc1[N+](=O)[O-] was read as NPC1 promoter act 2.5µM, FLuc modulator inconclusive, ELG1 genotoxic inconclusive and Rab9 promoter act 3.5µM.
`CCCC1CCC(c2ccc(OCC)cc2)=CC1=O` (stereo unspecified) gave NPC1 promoter act 2µM, FLuc modulator 6.7µM, ELG1 genotoxic inconclusive and Rab9 promoter act 3.5µM.
`O=C(c1cccc(F)c1)N1CCC[C@@]2(CCN(Cc3ccccc3)C2)C1` gave SMN2 splice up inactive.
Screening O=C(NCCN1CCOCC1)c1cc(-c2cccc(Cl)c2)on1 returned NPC1 promoter act inactive, FLuc modulator inactive, ELG1 genotoxic inactive and Rab9 promoter act inactive.
For CCC1=C2CC[C@H]3C(=O)N(CC(=O)OC)C(=O)[C@H]3[C@H]2[C@@]2(C)C(=O)N(CC3CC3)C(=O)N2C1=O the results were SMN2 splice up inactive.
Screening CCSc1nnc2c(n1)[nH]c1c(C)cccc12 returned NPC1 promoter act inactive, FLuc modulator 12µM, ELG1 genotoxic inconclusive, SMN2 splice up inactive and Rab9 promoter act 5.62µM.
For Cc1c(C(=O)N2CCc3ccccc32)oc2ccccc12 the results were NPC1 promoter act inconclusive, FLuc modulator 0.95µM, ELG1 genotoxic 3.7µM, SMN2 splice up 3.5µM and Rab9 promoter act 3.5µM.
`COc1ccc(/C=C/C(=O)/C=C/c2ccc(OC)cc2OC)c(OC)c1` gave SMN2 splice up inactive.
For Cc1csc(N2CCCC2=O)n1 the results were NPC1 promoter act inactive, FLuc modulator inactive, ELG1 genotoxic inactive, SMN2 splice up inactive and Rab9 promoter act inactive.
Screening Cc1ccc(C)c(CNC(=O)Nc2ccccc2)c1 returned NPC1 promoter act inconclusive, FLuc modulator 13µM, ELG1 genotoxic inconclusive and Rab9 promoter act inconclusive.
`CCOC(=O)c1ccc(N2C(=O)c3[nH]nc(-c4ccc(C)cc4)c3C2c2cccc(F)c2)cc1` (stereo unspecified) gave FLuc modulator inactive and SMN2 splice up inactive.
Screening COC(=O)c1cc(-c2ccccc2)nc2nc(SC)[nH]c(=O)c12 returned NPC1 promoter act inactive, FLuc modulator inconclusive, ELG1 genotoxic inactive and Rab9 promoter act inactive.
`O=C(CCc1ccccc1)Nc1ccccc1F` gave NPC1 promoter act inconclusive, FLuc modulator 12µM, ELG1 genotoxic inconclusive, SMN2 splice up 16µM and Rab9 promoter act 2.8µM.
CN(C)c1ccc(/C=C(\C#N)c2ccccn2)cc1 was read as NPC1 promoter act 0.45µM, FLuc modulator 0.24µM, ELG1 genotoxic inconclusive and Rab9 promoter act 0.4µM.
Screening Cc1ccc(CC(=O)Nc2nc3ccccc3s2)cc1 returned NPC1 promoter act inconclusive, FLuc modulator 19µM, ELG1 genotoxic inactive, SMN2 splice up inactive and Rab9 promoter act inconclusive.
O=C(Nc1nc(-c2nc3ccccc3s2)cs1)c1ccc(S(=O)(=O)N2CCOCC2)cc1 was read as NPC1 promoter act 3.2µM, FLuc modulator inconclusive, ELG1 genotoxic inactive and Rab9 promoter act 4.5µM.
CN(c1ccc(C(=O)NCCSCc2ccco2)cc1)S(C)(=O)=O was read as NPC1 promoter act inactive, FLuc modulator inconclusive, ELG1 genotoxic inconclusive, SMN2 splice up inactive and Rab9 promoter act inactive.
`COc1ccccc1NC(=O)c1ncn(-c2ccccc2)n1` gave FLuc modulator inconclusive and SMN2 splice up 11.2µM.
